# Shown is part of a subset that was picked to be rich in the strongest signals.
# B1: Cohesin-hDC-ASGPR (Homo sapiens) (protein)
# chain: LDDLDAVRIKVDTVNAKPGDTVRIPVRFSGIPSKGIANCDFVYSYDPNVLEIIEIEPGDIIVDPNPDKSFDTAVYPDRKIIVFLFAEDSGTGAYAITKDGVFATIVAKVKEGAPNGLSVIKFVEVGGFANNDLVEQKTQFFDGGANVGDTTEPATPTTPVTTPTTTDDLDAASQNSKFQRDLVTLRTDFSNFTSNTVAEIQALTSQGSSLEETIASLKAEVEGFKQERQAGVSELQEHTTQKAHLGHCPHCPSVCVPVHSEMLLRVQQLVQDLKKLTCQVATLNNNASTEGTCCPVNWVEHQDSCYWFSHSGMSWAEAEKYCQLKNAHLVVINSREEQNFVQKYLGSAYTWMGLSDPEGAWKWVDGTDYATGFQNWKPGQPDDWQGHGLGGGEDCAHFHPDGRWNDDVCQRPYHWVCEAGLGQTSQESHHHHHH
# Columns and labels:
# Experiment in all cases: glycan array binding signal (z-score within array); higher = stronger binding
# Settings in all cases: glycan notation: IUPAC condensed, linker removed
# Fuc(a1-2)Gal = biological target: Fuc(a1-2)Gal
# Outline: (§1)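 The Consortium for Functional Glycomics database supplied 3228 glycan arrays, of which those lacking an available protein sequence were dropped. The binding signal, a within-array Z-score, was averaged across arrays of the same protein sequence and across linkers. Negative scores can be read as non-binding.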
# [1] = biological target: Fuc(a1-2)Gal(b1-4)GlcNAc(b1-6)GalNAc
# Outline: as §1
# [2] = biological target: Fuc(a1-2)Gal3S(b1-4)GlcNAc
# Outline: as §1
# [3] = biological target: Fuc(a1-2)Gal6S(b1-3)GlcNAc
# Outline: as §1
# [4] = biological target: Fuc(a1-2)[Gal(a1-3)]Gal(b1-3)GlcNAc(b1-3)GalNAc
# Outline: as §1
# [5] = biological target: Fuc(a1-2)[Gal(a1-3)]Gal(b1-3)GlcNAc(b1-6)GalNAc
# Outline: as §1
# [6] = biological target: Fuc(a1-2)[Gal(a1-3)]Gal(b1-4)[Fuc(a1-3)]Glc
# Outline: as §1
# [7] = biological target: Fuc(a1-2)[Gal(a1-4)]Gal(b1-4)GlcNAc
# Outline: as §1
# [8] = biological target: Fuc(a1-2)[GalNAc(a1-3)]Gal(b1-3)GalNAc(a1-3)[Fuc(a1-2)]Gal(b1-4)GlcNAc
# Outline: as §1
# [9] = biological target: Fuc(a1-2)[GalNAc(a1-3)]Gal(b1-3)GlcNAc(b1-2)Man(a1-3)[Fuc(a1-2)[GalNAc(a1-3)]Gal(b1-3)GlcNAc(b1-2)Man(a1-6)]Man(b1-4)GlcNAc(b1-4)GlcNAc
# Outline: as §1
# [10] = biological target: Fuc(a1-2)[GalNAc(a1-3)]Gal(b1-4)GlcNAc(b1-2)Man
# Outline: as §1
# [11] = biological target: Fuc(a1-2)[GalNAc(a1-3)]Gal(b1-4)GlcNAc(b1-3)Gal(b1-4)GlcNAc(b1-3)Gal(b1-4)GlcNAc
# Outline: as §1
# [12] = biological target: Fuc(a1-2)[GalNAc(a1-4)]Gal(b1-4)GlcNAc
# Outline: as §1
# [13] = biological target: Fuc(a1-3)[Gal(b1-4)]GlcNAc(b1-2)Man(a1-3)[Fuc(a1-3)[Gal(b1-4)]GlcNAc(b1-2)Man(a1-6)]Man(b1-4)GlcNAc(b1-4)[Fuc(a1-6)]GlcNAc
# Outline: as §1
# [14] = biological target: Fuc(a1-3)[Gal(b1-4)]GlcNAc(b1-3)GalNAc
# Outline: as §1
# [15] = biological target: Gal(a1-3)Gal(b1-3)GlcNAc(b1-6)GalNAc
# Outline: as §1
# [16] = biological target: Gal(a1-3)Gal(b1-3)[Fuc(a1-4)]GlcNAc(b1-2)Man(a1-3)[Gal(a1-3)Gal(b1-3)[Fuc(a1-4)]GlcNAc(b1-2)Man(a1-6)]Man(b1-4)GlcNAc(b1-4)GlcNAc
# Outline: as §1
# Gal(a1-3)Gal(b1-4)Glc = biological target: Gal(a1-3)Gal(b1-4)Glc
# Outline: as §1
# [17] = biological target: Gal(a1-3)Gal(b1-4)GlcNAc(b1-3)GalNAc
# Outline: as §1
# [18] = biological target: Gal(b1-3)GlcNAc(b1-3)Gal(b1-4)GlcNAc(b1-2)[Gal(b1-3)GlcNAc(b1-3)Gal(b1-4)GlcNAc(b1-6)]Man(a1-6)[Gal(b1-3)GlcNAc(b1-3)Gal(b1-4)GlcNAc(b1-2)Man(a1-3)]Man(b1-4)GlcNAc(b1-4)[Fuc(a1-6)]GlcNAc
# Outline: as §1
# [19] = biological target: Gal(b1-4)GlcNAc(b1-2)Man(a1-3)[Gal(b1-4)GlcNAc(b1-2)Man(a1-6)]Man(b1-4)GlcNAc(b1-4)GlcNAc
# Outline: as §1
# [20] = biological target: Gal(b1-4)GlcNAc(b1-2)[Gal(b1-4)GlcNAc(b1-4)]Man(a1-3)[Gal(b1-4)GlcNAc(b1-2)[Gal(b1-4)GlcNAc(b1-6)]Man(a1-6)]Man(b1-4)GlcNAc(b1-4)GlcNAc
# Outline: as §1
# [21] = biological target: Gal(b1-4)GlcNAc(b1-2)[Gal(b1-4)GlcNAc(b1-6)]Man(a1-6)[Gal(b1-4)GlcNAc(b1-2)Man(a1-3)]Man(b1-4)GlcNAc(b1-4)[Fuc(a1-6)]GlcNAc
# Outline: as §1
# [22] = biological target: Gal(b1-4)GlcNAc(b1-3)Gal(b1-4)GlcNAc(b1-2)[Gal(b1-4)GlcNAc(b1-3)Gal(b1-4)GlcNAc(b1-6)]Man(a1-6)[Gal(b1-4)GlcNAc(b1-3)Gal(b1-4)GlcNAc(b1-2)Man(a1-3)]Man(b1-4)GlcNAc(b1-4)GlcNAc
# Outline: as §1
# [23] = biological target: Gal3S(b1-3)[Fuc(a1-4)]GlcNAc
# Outline: as §1
# GalNAc(a1-3)GalNAc = biological target: GalNAc(a1-3)GalNAc
# Outline: as §1
# [24] = biological target: GalNAc(a1-3)GalNAc(b1-3)Gal(a1-4)Gal(b1-4)GlcNAc
# Outline: as §1
# [25] = biological target: GalNAc(b1-3)Gal(a1-6)Gal(b1-4)Glc
# Outline: as §1
# [26] = biological target: GalNAc(b1-4)GlcNAc(b1-2)Man
# Outline: as §1
# [27] = biological target: GalNAc3S(b1-4)[Fuc(a1-3)]GlcNAc
# Outline: as §1
binder,measurement,setting,value
B1,glycan array binding signal (z-score),Fuc(a1-2)Gal,-0.306
same,glycan array binding signal (z-score),[1],2.81
same,glycan array binding signal (z-score),[2],-0.377
same,glycan array binding signal (z-score),[3],-0.246
same,glycan array binding signal (z-score),[4],-0.407
same,glycan array binding signal (z-score),[5],2.85
same,glycan array binding signal (z-score),[6],-0.481
same,glycan array binding signal (z-score),[7],-0.495
same,glycan array binding signal (z-score),[8],3.55
same,glycan array binding signal (z-score),[9],2.83
same,glycan array binding signal (z-score),[10],2.03
same,glycan array binding signal (z-score),[11],1.93
same,glycan array binding signal (z-score),[12],3.15
same,glycan array binding signal (z-score),[13],-0.501
same,glycan array binding signal (z-score),[14],-0.391
same,glycan array binding signal (z-score),[15],2.9
same,glycan array binding signal (z-score),[16],-0.322
same,glycan array binding signal (z-score),Gal(a1-3)Gal(b1-4)Glc,-0.483
same,glycan array binding signal (z-score),[17],-0.475
same,glycan array binding signal (z-score),[18],0.077
same,glycan array binding signal (z-score),[19],-0.447
same,glycan array binding signal (z-score),[20],-0.517
same,glycan array binding signal (z-score),[21],-0.504
same,glycan array binding signal (z-score),[22],1.87
same,glycan array binding signal (z-score),[23],-0.306
same,glycan array binding signal (z-score),GalNAc(a1-3)GalNAc,2.37
same,glycan array binding signal (z-score),[24],1.97
same,glycan array binding signal (z-score),[25],2.84
same,glycan array binding signal (z-score),[26],2.86
same,glycan array binding signal (z-score),[27],-0.502
